We go through 15 compounds from PubChem BioAssay (NCATS).

Assay [1] deals with MCC-13. Description: qHTS assay to identify novel small-molecules to repurpose for Merkel cell carcinoma treatment (AID 1296009). Further: nearly all actives have a fitted effect of over 60% in size. Further: potency means the concentration at half of the fitted maximal effect. Particulars: MCC and control cell lines, CellTiter-Glo viability, 72 h; series mostly up to 46 µM. The procedure, abridged:
(§1)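 Cell viability measured by CellTiter-Glo following 72 hr compound treatment at 37 degree celsius, with NPC and MIPE libraries tested in 8- and 11-point concentration series.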
(In qHTS, concentration-response curves come from the screen itself.)

The subject of assay [2] is MCC-26. Described as above. As to conditions: MCC and control cell lines, CellTiter-Glo viability, 72 h; series mostly up to 46 µM. The procedure, abridged:
as §1
(Cellular ATP, detected with luciferase, serves as a proxy for viable cell number.)

The test system of assay [3] is MKL-1. Described as above. Particulars: MCC and control cell lines, CellTiter-Glo viability, 72 h; series mostly up to 46 µM. The procedure, abridged: as §1
Assay [4] concerns MKL-2. The description is as above. As to conditions: MCC and control cell lines, CellTiter-Glo viability, 72 h; series mostly up to 46 µM. The gist of the method:
as §1

Assay [5] relates to UISO. The description is as above. As to conditions: MCC and control cell lines, CellTiter-Glo viability, 72 h; series mostly up to 46 µM. The gist of the method:
as §1

The subject of assay [6] is WaGa. Described as above. Particulars: MCC and control cell lines, CellTiter-Glo viability, 72 h; series mostly up to 46 µM. The gist of the method:
as §1

For assay [7], the system named is C33A. Description: Primary qHTS to identify gynecologic anti-cancer compounds using libraries of approved drugs and bioactive compounds (AID 1345084). Further: nearly all actives have a fitted effect of over 55% in size. Particulars: Gynecologic cancer cell panel viability, ATPlite luminescence, 48 h; series mostly up to 57.5 µM. The procedure, abridged:
(§2)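 Five-point cytotoxicity, 48 h drug exposure at 37 C, 5% CO2, on cells seeded 16 h beforehand. ATP content read by ATPlite luminescence.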

For assay [8], the system named is CAOV3. Described as above. As to conditions: Gynecologic cancer cell panel viability, ATPlite luminescence, 48 h; series mostly up to 57.5 µM. The gist of the method:
as §2

The subject of assay [9] is CASKI. The assay is described as above. As to conditions: Gynecologic cancer cell panel viability, ATPlite luminescence, 48 h; series mostly up to 57.5 µM. The procedure, abridged:
as §2

For assay [10], the system named is Es-2. Described as above. Particulars: Gynecologic cancer cell panel viability, ATPlite luminescence, 48 h; series mostly up to 57.5 µM. The gist of the method:
as §2

Assay [11] has as its system HeLa. Described as above. Particulars: Gynecologic cancer cell panel viability, ATPlite luminescence, 48 h; series mostly up to 57.5 µM. The procedure, abridged:
as §2

Assay [12] has as its system Hek293T. The description is as above. Particulars: Gynecologic cancer cell panel viability, ATPlite luminescence, 48 h, control line for the selectivity index; series mostly up to 57.5 µM. The procedure, abridged:
as §2

In assay [13] the test system is JEG-3. Described as above. As to conditions: Gynecologic cancer cell panel viability, ATPlite luminescence, 48 h; series mostly up to 57.5 µM. The gist of the method: as §2
The subject of assay [14] is PA-1. The description is as above. Particulars: Gynecologic cancer cell panel viability, ATPlite luminescence, 48 h; series mostly up to 57.5 µM. The procedure, abridged: as §2
The subject of assay [15] is SKOV3. The description is as above. As to conditions: Gynecologic cancer cell panel viability, ATPlite luminescence, 48 h; series mostly up to 57.5 µM. The procedure, abridged:
as §2

Assay [16] relates to Tov-21-G. The description is as above. Particulars: Gynecologic cancer cell panel viability, ATPlite luminescence, 48 h; series mostly up to 57.5 µM. The procedure, abridged:
as §2

Assay [17] relates to Tov112D. The description is as above. Particulars: Gynecologic cancer cell panel viability, ATPlite luminescence, 48 h; series mostly up to 57.5 µM. The procedure, abridged:
as §2

The test system of assay [18] is OV90. The description is as above. Particulars: Gynecologic cancer cell panel viability, ATPlite luminescence, 48 h; series mostly up to 57.5 µM. The gist of the method: as §2

Records with an inconclusive call do not appear. A number with no mark means an inactive call. Calls of active or inactive are those of the source. The call rests on the fitted dose curve; in most records, active means well fitted curve in the direction sought with a large enough effect; inconclusive means small, poorly fitted or top-dose-only effect, or another doubt; inactive means no such curve, though single readings can be large; an effect the other way counts as inactive or inconclusive.

Consider `C=CCOc1cc(Cl)ccc1C(=O)NCCN(CC)CC`, for which the Potency entry in [1], in assay [2], in assay [3], in [4], in assay [5] and in assay [6] was “inactive” throughout. Further, the Potency entry in assay [7], in [8], in [9], in [10], in assay [11] and in assay [12] was “inactive” throughout. Besides, the Potency entry in [13], in assay [14], in [15], in assay [16] and in assay [17] was “inactive” throughout.
`O=C1CCCc2c(O)cccc21`: the Potency result in assay [1], in [2], in [3], in [4], in assay [5] and in [6] was “inactive” each time. The Potency result in assay [7], in assay [8], in assay [9], in assay [10], in assay [12] and in assay [13] was “inactive” in each case. In addition, the Potency entry in [14], in assay [16] and in [17] was “inactive” each time.
On to `O=C(O)CCCC[C@@H]1SC[C@@H]2NC(=O)N[C@@H]21`, for which the Potency entry in assay [1], in assay [2], in [3], in [4], in assay [5] and in assay [6] was “inactive” throughout. The Potency result in [7], in assay [8], in [9], in assay [10], in [11] and in [12] was “inactive” throughout. The Potency result in [13], in [18], in assay [14], in assay [15], in assay [16] and in assay [17] was “inactive” throughout.
With `Cc1cc(O)c2c(O)c3c(O)cccc3cc2c1`, the Potency result in assay [1], in assay [2], in assay [3], in [4], in assay [5] and in [6] was “inactive” each time. The Potency result in assay [7], in assay [8], in [9], in [10], in assay [11] and in [12] was “inactive” throughout. In addition, the Potency result in [13], in assay [18], in assay [14], in [16] and in assay [17] was “inactive” in each case.
For the compound `C[C@H]1NCc2cc(-c3ccc4c(=O)c(C(=O)O)cn(C5CC5)c4c3OC(F)F)ccc21`, the Potency entry in assay [1], in assay [2], in assay [3], in [4], in [5] and in [6] was “inactive” each time. Also, the Potency entry in assay [7], in assay [8], in assay [9], in [10], in [11] and in [12] was “inactive” each time. The Potency entry in assay [13], in [18], in assay [14], in assay [16] and in assay [17] was “inactive” throughout.
For the compound `Nc1ccc(C(=O)OCC(O)CO)cc1` (stereo not given), the Potency result in [1], in [2], in [3], in [4], in [5] and in assay [6] was “inactive” each time. For the same compound, the Potency result in [7], in assay [8], in assay [9], in assay [10], in assay [11] and in assay [12] was “inactive” each time. Also, the Potency entry in assay [13], in assay [18], in assay [15], in assay [16] and in assay [17] was “inactive” throughout.
For `C[C@@H](C1=C(CCN(C)C)Cc2ccccc21)c1ccccn1`, the Potency result in assay [1], in assay [2], in assay [3], in assay [4], in assay [5] and in assay [6] was “inactive” each time. The Potency result in assay [7], in assay [8], in assay [9], in assay [10], in [11] and in [13] was “inactive” each time. In addition, the Potency result in [14], in [15], in assay [16] and in assay [17] was “inactive” throughout.
In the case of `Cc1cc(C(C)(C)C)c(O)c(C(C)(C)C)c1`, the Potency result in assay [1], in assay [2], in assay [3], in assay [4], in assay [5] and in [6] was “inactive” throughout. Further, the Potency entry in [7], in assay [9], in [10], in [11], in [12] and in assay [13] was “inactive” throughout. Besides, the Potency entry in [18], in [14], in assay [15], in assay [16] and in assay [17] was “inactive” throughout.
As for `CC(=O)N(CC(=O)N(C)C)c1ccccc1`, the Potency result in [1], in assay [2], in assay [3], in assay [4], in assay [5] and in assay [6] was “inactive” each time. Further, the Potency result in [7], in assay [10], in assay [11], in [12], in [15] and in assay [16] was “inactive” throughout.
Turning to `CCCCCCOC(=O)NC(=N)c1ccc(NCc2nc3cc(C(=O)N(CCC(=O)OCC)c4ccccn4)ccc3n2C)cc1`, the Potency entry in assay [1], in [2], in assay [5], in assay [7], in assay [8] and in assay [9] was “inactive” throughout. Besides, the Potency entry in assay [11], in assay [13], in assay [14], in [15], in assay [16] and in assay [17] was “inactive” throughout. The Potency in [3] is 8.41 µM (active); in [4] it was 15 µM (active).
For `Cc1ccc2c(Cl)cc(Cl)c(O)c2n1`, the Potency entry in assay [1], in [2], in [3], in assay [4], in [5] and in [6] was “inactive” throughout. For the same compound, the Potency entry in assay [7], in assay [9], in assay [10], in assay [11], in assay [12] and in [13] was “inactive” each time. The Potency result in assay [18], in assay [14], in assay [15], in assay [16] and in [17] was “inactive” in each case.
Regarding `CCC[C@H](N[C@@H](C)C(=O)N1[C@H](C(=O)O)C[C@@H]2CCCC[C@@H]21)C(=O)OCC`, the Potency entry in assay [1], in assay [2], in [3], in assay [4], in assay [5] and in assay [7] was “inactive” each time. Also, the Potency result in assay [8], in [9], in assay [10], in assay [11], in assay [12] and in [13] was “inactive” in each case. In addition, the Potency result in assay [18], in [14], in assay [15], in assay [16] and in assay [17] was “inactive” each time.
Turning to `c1ccc(C(O[C@H]2CCCN(CCc3ccc4c(c3)OCO4)C2)c2ccccc2)cc1`, the Potency entry in assay [1], in [2], in [3], in assay [4], in assay [5] and in assay [7] was “inactive” each time. The Potency entry in [8], in assay [9], in assay [10], in [11], in assay [12] and in assay [13] was “inactive” in each case. In addition, the Potency result in assay [18], in assay [14], in assay [15], in assay [16] and in [17] was “inactive” each time.
Regarding `O=C(OCC1(COC(=O)c2cccnc2)CCCC(COC(=O)c2cccnc2)(COC(=O)c2cccnc2)C1O)c1cccnc1`, the Potency result in assay [1], in [2], in assay [3], in [4], in [5] and in assay [6] was “inactive” throughout. The Potency result in assay [7], in assay [9], in assay [10], in assay [11], in assay [12] and in assay [13] was “inactive” each time. In addition, the Potency entry in assay [18], in assay [14], in [15], in [16] and in assay [17] was “inactive” in each case.
Take `O=[N+]([O-])c1cncn1CCN1CCOCC1`: the Potency entry in assay [1], in assay [2], in [3], in assay [4], in assay [5] and in assay [6] was “inactive” each time. The Potency entry in [7], in assay [9], in assay [10], in assay [11], in [12] and in [13] was “inactive” in each case. For the same compound, the Potency result in assay [18], in [14], in assay [15], in assay [16] and in [17] was “inactive” in each case.
